Consider 3 molecules from the supplement of paper PMC11577813, “Eurasian spruce bark beetle detects lanierone using a highly expressed specialist odorant receptor, present in several functional sensillum types” (BMC Biology, 2024).

Molecules are shown by their SMILES. ± gives the standard deviation of the averaged measurements.

The test has as its system ipsdienol A-neuron OSN class. In words: net action potential response of A-neuron (blank-subtracted) (spikes/s (Hz)); higher = stronger excitation. The following applies: 10 µg on filter paper; neuron: A neuron (large spike amplitude). On the procedure:
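Single sensillum recordings from antennal olfactory sensilla of live adult Ips typographus. Each compound was 10 µg in paraffin oil on filter paper, delivered as a 0.5 s puff. Net response = spikes in the first 0.5 s of response minus the 0.5 s pre-stimulus count, doubled to give Hz, with blank response subtracted. Values are for the large-spike A-neuron class of each of seven sensillum types that co-house the lanierone B-neuron; N = 1-4 sensilla, averaged.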
With `Cc1ccccc1` [Toluene], the “net action potential response” value was -1.33 ± 5.

In the case of `O=Cc1ccccc1` [Benzaldehyde], the “net action potential response” value was found to be 2 ± 4.

In the case of `C=CCc1ccc(OC)cc1` [Estragole], the “net action potential response” value was found to be 2.67 ± 1.1.
